Measurements: PubChem BioAssay (NCI)
The panel holds about 79,000 compounds, 15% with a hit somewhere; the sample as a whole holds those more often. Calls of active or inactive are those of the source. Rule as the data show it: active = growth inhibition above about 70%; inactive = the rest.

Assays:
[1] = NCI Yeast Anticancer Drug Screen. Data for the rad50 strain (AID 155);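 also: 0% = growth of vehicle-only cultures of the same strain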; details: S. cerevisiae rad50 strain growth inhibition; at 50.0 µM; stronger effect = higher value
In short: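 Growth of the mutant yeast was measured after compound exposure and referenced to vehicle-treated cultures.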

[2] = NCI Yeast Anticancer Drug Screen. Data for the mec2-1 strain (AID 157); details: S. cerevisiae mec2-1 strain, at 50.0 µM, stronger effect = higher value
In short: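 Cells of the genetically defined mec2-1 yeast strain are incubated with test compound. Inhibition of growth is calculated against vehicle-treated controls.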

[3] = NCI Yeast Anticancer Drug Screen. Data for the sgs1 mgt1 strain (AID 161);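 also: 0% = growth of cultures given vehicle only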; details: S. cerevisiae sgs1 mgt1 strain, at 50.0 µM, stronger effect = higher value
In short: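 Inhibition of yeast growth, normalised to vehicle-treated controls, is reported for a strain bearing genetic alterations in DNA damage repair.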

[4] = NCI Yeast Anticancer Drug Screen. Data for the cln2 rad14 strain (AID 165);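 also: 0% = growth equal to vehicle treated cultures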; details: S. cerevisiae cln2 rad14 strain, at 50.0 µM, stronger effect = higher value
In short: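 The screen exposed genetically defined yeast (cln2 rad14) to test compounds and scored growth inhibition relative to vehicle-treated controls.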

[5] = NCI Yeast Anticancer Drug Screen. Data for the bub3 strain (AID 167); details: S. cerevisiae bub3 mutant strain, at 50.0 µM, stronger effect = higher value
In short: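 Whole-cell yeast assay. The mutant strain was incubated with compounds, and growth inhibition was determined by comparison with vehicle-treated cells.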

[6] = NCI Yeast Anticancer Drug Screen. Data for the mlh1 rad18 strain (AID 175); details: S. cerevisiae mlh1 rad18 strain growth inhibition; at 50.0 µM; stronger effect = higher value
In short: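 Compound-treated yeast growth, normalised to vehicle controls. Strain bears defined DNA repair mutations.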

SMILES	growth inhibition [1]	growth inhibition [2]	growth inhibition [3]	growth inhibition [4]	growth inhibition [5]	growth inhibition [6]
O=c1[nH]cnc2c1ncn2CCCCc1ccccc1	8.4% (inactive)	-5.25% (inactive)	8.45% (inactive)	0.9% (inactive)	5.7% (inactive)	14.8% (inactive)
CCOC(=O)C(=O)Nc1nc2ccc(OC)cc2s1	-39.8% (inactive)	-7.3% (inactive)	-10.8% (inactive)	6.75% (inactive)	0.15% (inactive)	9.25% (inactive)
C[N+](C)(C)c1ccc(C(N)C(=O)O)cc1 (centres undefined)	-7.7% (inactive)	-18.3% (inactive)	-17.1% (inactive)	-30.1% (inactive)	-41.7% (inactive)	2.8% (inactive)
CC(=O)NS(=O)(=O)c1ccc(NC(=O)CCC(=O)O)cc1	-8.95% (inactive)	-20.4% (inactive)	2.4% (inactive)	7.2% (inactive)	9.1% (inactive)	4% (inactive)
CC(/C=N/Nc1ccccc1)=N\N=c1/scc(-c2ccc(Cl)cc2)n1-c1ccc(Cl)cc1	22.4% (inactive)	4.65% (inactive)	13.9% (inactive)	-0.2% (inactive)	11.1% (inactive)	27.9% (inactive)
O=C(NCCCCCCNC(=O)NCc1ccco1)NCc1ccco1	-22.7% (inactive)	-28.2% (inactive)	-28.1% (inactive)	-15.7% (inactive)	0.05% (inactive)	-19.9% (inactive)
CNC(=S)SCc1ccc(Cl)cc1	-10.6% (inactive)	-12.5% (inactive)	11.4% (inactive)	-36.6% (inactive)	40.8% (inactive)	2.7% (inactive)
CN(C)Cc1c[nH]c2nc[nH]c(=O)c12	-1.3% (inactive)	-31.4% (inactive)	-31.4% (inactive)	6% (inactive)	-9.5% (inactive)	-16.4% (inactive)
CCOC(=O)NCC(C)(C)N(C(=O)OCC)c1ccccc1	-24.1% (inactive)	-42.1% (inactive)	-15.7% (inactive)	-9.95% (inactive)	-37.8% (inactive)	-7.7% (inactive)
CN(C)c1nc(O)cc(=O)[nH]1	5.05% (inactive)	-0.35% (inactive)	-6.6% (inactive)	-34.8% (inactive)	8.3% (inactive)	25.3% (inactive)
Cn1cc(/C=C/C(=O)c2ccccc2[N+](=O)[O-])c2ccccc21	7.8% (inactive)	12.9% (inactive)	2.6% (inactive)	18.1% (inactive)	0.6% (inactive)	2.85% (inactive)
CCCCC(CC)C(C(C)=O)N(C)C (centres undefined)	33.1% (inactive)	-9.45% (inactive)	13.1% (inactive)	8.65% (inactive)	4.45% (inactive)	4.75% (inactive)
C[C@H](CCC(=O)NCC(=O)O)[C@H]1CC[C@H]2[C@@H]3[C@H](O)C[C@@H]4C[C@H](O)CC[C@]4(C)[C@H]3CC[C@]12C	14.2% (inactive)	-13.4% (inactive)	0.15% (inactive)	4.05% (inactive)	-0.3% (inactive)	6.5% (inactive)
COc1ccc(C2=NCCO2)cc1N	3.6% (inactive)	0.45% (inactive)	-13.7% (inactive)	-5.5% (inactive)	4.35% (inactive)	11.4% (inactive)
Cc1ccc(NC(=O)OCCOc2c(C(C)C)cccc2C(C)C)c([N+](=O)[O-])c1	-0.8% (inactive)	-3.3% (inactive)	8.55% (inactive)	-41.9% (inactive)	-7.7% (inactive)	18.4% (inactive)
NC(=S)N/N=C1\CCCCC1C(O)(C(F)(F)Cl)C(F)(F)Cl (centres undefined)	-26.2% (inactive)	-33.8% (inactive)	-19.1% (inactive)	-8.9% (inactive)	-11.5% (inactive)	-25.2% (inactive)
c1ccc2c(c1)nn1c3ccc4nonc4c3[n-][n+]21	1.2% (inactive)	-0.5% (inactive)	25.9% (inactive)	13.2% (inactive)	31.4% (inactive)	-11.4% (inactive)
Fc1ccccc1C1CC(c2ccc3ccccc3c2)=Nc2ccccc2S1 (centres undefined)	30.9% (inactive)	12.1% (inactive)	18.4% (inactive)	13.4% (inactive)	10.4% (inactive)	34.4% (inactive)
CCCCCC1(C=O)C(=O)NC(=O)N1C (centres undefined)	2.25% (inactive)	-5.45% (inactive)	-1.45% (inactive)	-0.45% (inactive)	-0.05% (inactive)	-8.2% (inactive)
Cc1ccc(NC(=O)CCC(=O)O)cc1Cl	-19.9% (inactive)	-15.9% (inactive)	-4.25% (inactive)	-27.2% (inactive)	-10.9% (inactive)	-16.2% (inactive)

SMILES	growth inhibition [1]	growth inhibition [2]	growth inhibition [3]	growth inhibition [4]	growth inhibition [5]	growth inhibition [6]
NC(N)=NOCC(=O)O	-7.2% (inactive)	-14.7% (inactive)	-8.85% (inactive)	-42.5% (inactive)	3.95% (inactive)	-16.1% (inactive)
COc1cc2c(cc1C/C=C/c1ccccc1)OCO2	-11.4% (inactive)	-15.9% (inactive)	-0.9% (inactive)	-9.5% (inactive)	17.1% (inactive)	-6.4% (inactive)
CC(C)c1cc(CN(C)C)c(O)c(C(C)(C)C)c1	-25.4% (inactive)	23.2% (inactive)	-43.5% (inactive)	-40% (inactive)	-14.3% (inactive)	-8.3% (inactive)
CC1(C(=O)N2c3ccccc3C=CC2C#N)CC2C=CC1C2 (centres undefined)	-19.9% (inactive)	4.6% (inactive)	1.9% (inactive)	7.6% (inactive)	-2.4% (inactive)	-15.9% (inactive)
CN(C)c1ccc(/C=N\NC(=S)Nc2ccc3cn[nH]c3c2)cc1	20.9% (inactive)	-10.9% (inactive)	-1.15% (inactive)	8.1% (inactive)	23.3% (inactive)	-9.5% (inactive)
Nc1nc(Nc2ccccc2)c2ncn(C3OC(CO)C(O)C3O)c2n1 (centres undefined)	12.7% (inactive)	1.25% (inactive)	0.25% (inactive)	-1.35% (inactive)	3.6% (inactive)	-12.3% (inactive)
CCOc1cc(/C=C2/C=C(c3ccc(OC)cc3)OC2=O)ccc1O	-13.9% (inactive)	0.5% (inactive)	4.5% (inactive)	-19.1% (inactive)	2.75% (inactive)	-0.7% (inactive)
CS(=O)(=O)NCCBr	-10.4% (inactive)	-3.5% (inactive)	5.9% (inactive)	-22.4% (inactive)	-32% (inactive)	-10.9% (inactive)
CCOC(=O)C(=[N+]=[N-])C(=O)CN1C(=O)c2ccccc2C1=O	-21.6% (inactive)	-7% (inactive)	-31.5% (inactive)	-7.7% (inactive)	5.9% (inactive)	-15.9% (inactive)
Cc1ccc(CN2CCCCC2)o1	16.6% (inactive)	3.2% (inactive)	0.2% (inactive)	1.1% (inactive)	2.05% (inactive)	7.5% (inactive)
Cc1nc(N)nc2c1CCC(=O)N2	11.7% (inactive)	7.6% (inactive)	-3.1% (inactive)	-37.6% (inactive)	0.65% (inactive)	1.7% (inactive)
CC(=O)NC(Cc1ccccc1)C(=O)Nc1ccc(C)cc1 (centres undefined)	14.3% (inactive)	0.55% (inactive)	15.8% (inactive)	16.6% (inactive)	11.4% (inactive)	14.2% (inactive)
O=[N+]([O-])c1cccc2nc3ccccc3c(NCCc3ccccn3)c12	13.3% (inactive)	-19.9% (inactive)	20.6% (inactive)	-32.4% (inactive)	-17.1% (inactive)	13.8% (inactive)
CC(=O)OC/C(C)=N\NS(=O)(=O)c1cc(Cl)c(Cl)cc1Cl	15.1% (inactive)	16.4% (inactive)	15.8% (inactive)	13.8% (inactive)	6.8% (inactive)	13.5% (inactive)
CCOC(=O)C1/C(=C\O)C(=O)c2cc(OC)c(OC)cc2C1c1ccc(OC)c(OC)c1 (centres undefined)	-0.5% (inactive)	0.9% (inactive)	20.6% (inactive)	8.35% (inactive)	-5.95% (inactive)	21.9% (inactive)
CCCCCCCC(=O)N(CCCCC)CCCCC	66.5% (inactive)	77.2% (active)	77.2% (active)	74% (active)	66.5% (inactive)	66.5% (inactive)
O=C(OCN1C(=O)C2C3C=CC(C2C1=O)C1C2C(=O)N(COC(=O)C4CCCN4)C(=O)C2C31)C1CCCN1 (centres undefined)	5% (inactive)	-15.6% (inactive)	-36.6% (inactive)	2.95% (inactive)	-42.8% (inactive)	-10.1% (inactive)
CC(=O)N1CN=C2Sc3ccccc3N2C1	4.05% (inactive)	0.2% (inactive)	8.45% (inactive)	-16% (inactive)	13.2% (inactive)	18.5% (inactive)
Nc1nc2c(c(-c3ccccc3)n1)CN(CCCC(=O)O)C2=O	5.75% (inactive)	14.8% (inactive)	3.7% (inactive)	-3% (inactive)	11.9% (inactive)	-0.45% (inactive)
